Screening data deposited in PubChem by ICCB-Longwood Screening Facility, Harvard Medical School.
Only a selection was taken, and hits are over-represented in it overall.
MgrA DNA FP = S. aureus MgrA-DNA binding modulation. fluorescence polarization. inhibition, % (no concentration beside the values). hit rate 0.13% among 84,000. AID 602314; in the data active means inhibition above about 30%, passing the limit was not always enough;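 further: 0% = protein plus DNA without compound and 100% = DNA alone without protein; higher means less MgrA bound to DNA so lower polarization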
The depositor's hits bear a star.

SMILES	MgrA DNA FP
Fc1ccc(-c2nn3c(-c4ccc(Br)cc4)nnc3s2)cc1	0
COC(=O)c1cc2cccc(OC)c2cc1OC	1
FC(F)(F)c1cccc(Cn2c(-c3cscn3)nc3ccccc32)c1	-1
O=C1CC(=O)c2ccc3c4c(ccc1c24)C(=O)CC3=O	93*
CC(C)CCNC(=O)C1CC(=O)N(c2ccccc2)C1 (stereo not given)	1
NC(Cc1c[nH]c2ccccc12)C(=O)O (stereo not given)	0
CCCc1oc(C(=O)O)cc1CN(CC)CC	-7
Cc1ccc(C)n1-c1ccc(C(=O)O)cc1	100*
COc1ccc(C(=O)N(c2ccc(OC)cc2)S(=O)(=O)c2ccc(C)cc2)cc1	-2
COC(=O)c1cc2ccccc2s1	1
Cc1cc(C)c(C#N)c(SC2CCc3ccccc3C2=O)n1 (stereo not given)	1
CCOc1ccc(C(=O)OCCC2CCCN3CCCCC23)cc1 (stereo not given)	1
O=S(=O)(c1ccccc1)c1ccc(N2CCCCC2)cc1	2
Cc1cccc(NS(=O)(=O)c2ccc(CCN3C(=O)c4cccnc4C3=O)cc2)c1C	1
O=C(/C=C/Nc1ccccc1C(F)(F)F)c1ccco1	93*
CCN(CC)Cc1cc(C2N(C(C)=O)c3cccc4cccc(c34)N2C(C)=O)ccc1O	-1
CC(C)c1ccc(NC(=O)CNS(=O)(=O)c2ccccc2)cc1	2
CC(C(=O)O)N1C(=O)/C(=C/c2ccco2)SC1=S (stereo not given)	38
Nc1ccc(N2CCCC2)cc1	57*
COc1ccc(N2C(=O)/C(=C\c3ccc(C(C)C)cc3)C(=O)NC2=S)cc1	0
Cc1nc2ccccn2c1C1(O)C(=O)Nc2c(Cl)cc(Cl)cc21 (stereo not given)	-1
COc1ccc(-c2csc(C3COc4ccccc4O3)n2)c(OC)c1 (stereo not given)	-2
O=C(/C=C/c1ccccc1)Nc1nc2c(s1)CCCC2	0
c1ccc(CSc2nnnn2-c2ccccc2)cc1	11
COc1ccc(Cn2nnnc2CN(Cc2ccc(C)cc2)Cc2cc3cc4c(cc3[nH]c2=O)OCO4)cc1	0
SMILES	MgrA DNA FP
O=C(O)C1Nc2c(I)cccc2C2C=CCC12 (stereo not given)	101*
CC(C)(C)C1(C)OC(=O)C(=Cc2ccc(Br)o2)C(=O)O1 (stereo not given)	20
CN(Cc1ccccc1)Cc1ccccc1O	0
O=C1CC(=O)c2c1cccc2[N+](=O)[O-]	35
C/C(=N/NC(=O)Cc1cccs1)c1ccc(C)cc1	0
Cc1ccc(S(=O)(=O)N=C2C=CC(=O)C=C2)cc1	48*
C=CCn1c(=NC(=O)CSC(C)=O)sc2ccccc21	0
O=C1C=CC(=O)C(Sc2nnnn2-c2ccccc2)=C1	75*
Cc1ccc(C)n1-c1cccc(N)c1	2
O=C(NCCSCc1ccco1)Nc1cc(Cl)cc(Cl)c1	0
CCOC(=O)C1=C(C)N=c2s/c(=C\c3ccc(C(=O)OC)cc3)c(=O)n2C1c1ccc2c(c1)OCO2 (stereo not given)	1
COCCc1nnc(N)s1	1
CC1Cn2c(C(=O)N3CCc4ccccc4C3)cc3c(Cl)ccc(c32)O1 (stereo not given)	2
O=C(/C=C/c1ccccc1)N1CCCC1	0
COC(=O)c1cc(C(=O)OC)c(C(=O)OC)cc1C(=O)OC	-3
Cc1[nH]c2ccc(C(=O)O)cc2c1CC(=O)O	6
Cc1cccc(N2C(=O)c3cccc4c(N5CCNCC5)ccc(c34)C2=O)c1	30
OCc1ccc(OCc2cccs2)cc1	-6
Cc1cc(N)c2ccccc2[n+]1CCCCCCCCCC[n+]1c(C)cc(N)c2ccccc21	55*
Cc1ccc(S(=O)(=O)N=S(C)(C)=O)cc1	-2
Cc1ccc(N2C(=O)NC(=O)/C(=C/c3cc(Br)c(O)cc3O)C2=O)cc1	14
O=C(CSCc1ccco1)NCc1ccccc1Cl	1
O=C1CC(c2ccco2)CC(O)=C1C=NC1CCCCC1N=CC1=C(O)CC(c2ccco2)CC1=O (stereo not given)	-2
O=C(O)c1ccc(-c2ccccc2)cc1	5
CN(C)Cc1cc(O)c(CN(C)C)cc1O	55*
SMILES	MgrA DNA FP
CCCCc1c(C)nc(SCC(=O)O)[nH]c1=O	2
COc1cc(C2CS(=O)(=O)CS(=O)(=O)C2)ccc1O	0
O=C(O)Cc1c[nH]c2ccccc12	1
Cc1ccc(OCc2c(Cl)cccc2Cl)c([N+](=O)[O-])n1	-2
CCOc1ccc(Nc2cnnc(Nc3ccc(OCC)cc3)n2)cc1	1
Cc1cccc(OC(=O)CSc2nnc(C)c3ccccc23)c1	-4
CCc1cc(C(=O)OC)c(NC(=O)CN2CCN(c3ccccc3)CC2)s1	4
Cc1cc(C)c2nc(N3CCCN(C(=O)c4ccco4)CC3)c(C#N)cc2c1	49*
NC(CO)C(=O)NNCc1ccc(O)c(O)c1O (stereo not given)	6
Cc1ccc(C)n1-c1cccc(C(=O)O)c1	103*
O=S(=O)(Nc1ncccc1OCc1cc(F)cc(F)c1)c1cccc(Cl)c1	-2
O=C(O)CC1(CC(=O)Nc2cccnc2)CCCC1	-1
COc1cc(Br)c(C2C(C(=O)OC3CCCC3)=C(C)NC3=C2C(=O)CC(C)(C)C3)cc1OC (stereo not given)	1
CCOc1nc2sc3c(c2c2ncnn12)CCCC3	0
O=C1CNC(c2ccc(Cl)cc2Cl)N1O (stereo not given)	0
CCC(C)N1C(=O)/C(=C\c2cnn(-c3ccccc3)c2)C(=O)NC1=S (stereo not given)	63*
CC(Sc1nnnn1-c1ccccc1)C(=O)O (stereo not given)	-3
CCOC(=O)COc1c(Cl)cc(/C=C2/N=C(c3ccco3)OC2=O)cc1OCC	3
COC(=O)c1ccc([C@@H]2Nc3c(C)cccc3[C@@H]3C=CC[C@@H]32)cc1	0
COc1ccc(CN(Cc2ccccc2)C(=S)Nc2c(C)cccc2C)cc1OC	-2
Cc1[nH]c2ccc(C(=O)O)cc2c1C	3
NC(CO)C(=O)N/N=C/c1ccc(O)c(O)c1O (stereo not given)	62*
COc1cc(/C=C2/C(=O)N(c3ccc(F)cc3)N=C2C)ccc1OCc1ccc(F)cc1	2
CC(C)c1nc2sc3c(NCC4CCCO4)ncnc3c2c2c1CCCC2 (stereo not given)	2
Cc1ccc(N2C(=O)NC(=O)/C(=C/c3ccc(Br)o3)C2=O)cc1Cl	49*
SMILES	MgrA DNA FP
COc1ccc(-c2nn(CN3CCOCC3)c(=S)n2-c2ccccc2)cc1OC	-1
CCOc1ccc(-c2cc(OC)c3c(C)oc(C)c3c(=O)c2)cc1	34
CC1=NN(c2cccc(C(=O)O)c2)C(=O)/C1=C/c1ccc(-c2cccc(Cl)c2C)o1	96*
CN1C(=O)/C(=C\c2ccc(-c3ccccc3C(=O)O)o2)C(=O)N(c2ccccc2)C1=S	62*
Cc1ccc2c(cnn2C(=O)CCCC(=O)O)c1	0
CCc1ccc(C2=CC(=O)C=CC2=O)cc1	15
O=C1c2ccccc2-c2nc(-c3ccccc3)cc3cccc1c23	3
Clc1ccc(-c2nc(N3CCCCC3)c3ccccc3n2)cc1	1
